The text below walks through data of article PMC4336329 (PLoS ONE, 2015).

About 2,200 (0.71%) of roughly 310,000 compounds showed an effect of 50% or more. Effects have a minus sign here. The entries come from a sample that favours strong results as a whole.

human ether-à-go-go-related gene (hERG) potassium channel, sequence (Q12809 whole entry, looked up): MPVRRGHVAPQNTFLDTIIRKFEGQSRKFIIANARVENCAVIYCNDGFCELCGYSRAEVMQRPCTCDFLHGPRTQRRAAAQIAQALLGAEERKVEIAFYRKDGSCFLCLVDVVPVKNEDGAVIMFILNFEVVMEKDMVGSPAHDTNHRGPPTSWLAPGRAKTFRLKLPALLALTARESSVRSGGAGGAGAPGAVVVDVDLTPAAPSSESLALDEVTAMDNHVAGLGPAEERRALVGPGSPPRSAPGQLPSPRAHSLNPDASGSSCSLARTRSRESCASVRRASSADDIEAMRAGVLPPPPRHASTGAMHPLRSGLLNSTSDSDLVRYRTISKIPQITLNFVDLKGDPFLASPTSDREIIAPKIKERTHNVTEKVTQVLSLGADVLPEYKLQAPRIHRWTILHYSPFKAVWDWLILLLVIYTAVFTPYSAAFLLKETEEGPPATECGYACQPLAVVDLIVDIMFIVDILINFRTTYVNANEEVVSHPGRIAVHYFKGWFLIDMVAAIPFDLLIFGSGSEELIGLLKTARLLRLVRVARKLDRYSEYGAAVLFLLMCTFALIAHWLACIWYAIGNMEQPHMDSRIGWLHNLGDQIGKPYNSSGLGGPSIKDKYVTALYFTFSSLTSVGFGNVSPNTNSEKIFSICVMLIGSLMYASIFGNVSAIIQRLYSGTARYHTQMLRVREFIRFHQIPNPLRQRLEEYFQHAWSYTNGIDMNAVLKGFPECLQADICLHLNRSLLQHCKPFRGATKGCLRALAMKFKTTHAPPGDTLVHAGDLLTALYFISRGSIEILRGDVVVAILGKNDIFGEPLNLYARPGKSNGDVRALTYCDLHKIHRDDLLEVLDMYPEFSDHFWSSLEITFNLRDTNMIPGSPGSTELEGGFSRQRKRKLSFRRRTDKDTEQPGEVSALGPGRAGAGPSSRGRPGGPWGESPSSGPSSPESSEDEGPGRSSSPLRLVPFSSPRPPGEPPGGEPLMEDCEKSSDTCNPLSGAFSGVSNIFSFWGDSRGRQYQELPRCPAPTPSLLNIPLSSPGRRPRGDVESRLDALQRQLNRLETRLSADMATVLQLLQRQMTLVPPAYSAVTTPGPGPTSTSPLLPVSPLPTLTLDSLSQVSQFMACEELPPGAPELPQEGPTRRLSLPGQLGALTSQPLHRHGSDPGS

The assay concerns the target human ether-à-go-go-related gene (hERG) potassium channel (human, UniProt Q12809). The assay is described as follows: primary screen, population patch clamp on CHO cells stably expressing hERG; higher = less effect of the substance.
Turning to `CCCCOP(=O)(OCCCC)C(O)c1ccc(N(C)C)cc1` (centres unmarked), the “hERG current change (%, negative = inhibition) at 1uM” value is given as 12.5%. Take `Cc1cc(C(=O)CN2C(=O)NC3(CCCCC3)C2=O)c(C)n1-c1ccc2c(c1)OCO2`: the “hERG current change (%, negative = inhibition) at 1uM” value amounted to 5.94%. As for `Cc1cccc(Nc2nc(N)nc(CN3CCN(c4ccccc4)CC3)n2)c1`, the “hERG current change (%, negative = inhibition) at 1uM” value was found to be -7.51%. With `N#Cc1ccc(NC(=O)COC(=O)CSc2nnc(-c3ccc(Cl)cc3)o2)cc1` the figure was 6.91%. Consider `CCOC(=O)N1CCC(NC(=O)c2cnn3cccnc23)CC1`, for which the “hERG current change (%, negative = inhibition) at 1uM” value worked out at -4.76%. As for `O=C(Nc1c2c(nn1-c1ccc([N+](=O)[O-])cc1)CS(=O)(=O)C2)c1ccco1`, the “hERG current change (%, negative = inhibition) at 1uM” value is -24.1%. For `Clc1cccc(Cl)c1CN1CCN(c2ccccc2)CC1`, the “hERG current change (%, negative = inhibition) at 1uM” value turned out to be 15.9%.

As to `O=C(/C=C/c1ccccc1)NC1CC2CCCC(C1)N2Cc1ccccc1` (centres unmarked), the “hERG current change (%, negative = inhibition) at 1uM” value was -46.4%. For `Br.COc1ccc(C(=O)Cn2c(=N)n(C)c3ccccc32)cc1`, the “hERG current change (%, negative = inhibition) at 1uM” value is recorded as -9.98%. With `Cc1cccnc1NC(=S)NCCc1ccccc1` the figure was -3.36%. For the molecule `O=C(O)CCCN1C(=O)NC2NC(=O)NC21` (centres unmarked), the “hERG current change (%, negative = inhibition) at 1uM” value was 10.2%. Consider `CCCCN(C)CCCNC(=O)c1cc(-c2cccnc2)nc2ccccc12`, for which the “hERG current change (%, negative = inhibition) at 1uM” value is -20.2%. In the case of `CCCCCCN1C=CC=C/C1=C\C=C(C#N)C#N`, the “hERG current change (%, negative = inhibition) at 1uM” value is -69.9%. `COc1ccc2c(c1)C(=O)CC(c1ccc3c(c1)OCCO3)O2` (centres unmarked): the “hERG current change (%, negative = inhibition) at 1uM” value is listed as 16.1%. With `O=C1c2ccccc2C(=O)N1Cc1cccnc1`, the “hERG current change (%, negative = inhibition) at 1uM” value is 15.6%. In the case of `COc1ccc(CN2C3CCCC2CC(NC(=O)Nc2cccc(C)c2)C3)cc1` (centres unmarked), the “hERG current change (%, negative = inhibition) at 1uM” value is listed as -71.5%. With `CCc1ccc(CN2CCC(n3nccc3NC(=O)c3ccc4c(c3)OCO4)CC2)cc1`, the “hERG current change (%, negative = inhibition) at 1uM” value was -58.4%. With `COc1cc(NC(=O)CN2CCCCCC2)cc(OC)c1`, the “hERG current change (%, negative = inhibition) at 1uM” value is recorded as 13.5%. `Clc1ccc(Oc2ncnc3oc(-c4ccccc4)cc23)cc1`: the “hERG current change (%, negative = inhibition) at 1uM” value came out at 6.4%. As to `Cn1c(Nc2ccc(F)cc2)nc2ccccc21`, the “hERG current change (%, negative = inhibition) at 1uM” value is -77.5%. Under `Nc1nc(CN2CCc3ccccc3C2)nc(Nc2ccccc2)n1` stands -10.8%; under `CC(c1ccco1)N(C(=O)COc1ccccc1[N+](=O)[O-])c1ccccn1` (centres unmarked), 0.845%. Under `O=C(CNC(=S)N(CCCN1CCOCC1)Cc1cccs1)NCc1ccccc1Cl` stands -35.5%. Turning to `Cc1cc(N2CCN(c3ccccn3)CC2)n2cc(-c3ccccc3)nc2n1`, the “hERG current change (%, negative = inhibition) at 1uM” value was -65.4%. With `Cc1cc(-c2ccco2)n(CC(=O)NCCCc2ccccc2)n1`, the “hERG current change (%, negative = inhibition) at 1uM” value is 14.3%. As for `CCCCCc1n[nH]c2c1CCCC2`, the “hERG current change (%, negative = inhibition) at 1uM” value was 9.3%.
